From the supplement of paper PMC10849652
Of roughly 7,900 targets only a part is listed; those with a hit were picked by preference. About 0.6% of all pairs of compound and target were hits.

What was measured:
Experiment in all cases: log2 fold change, soluble protein after heating vs DMSO (PISA); higher = thermal stabilisation; K562 cells, 10 uM, 30 min; active = over 0.2 and 3.5 SD of the protein, either way, in both replicates (recomputed)
IRAK-1-4 Inhibitor I = compound: C1COCCN1CCN2C3=CC=CC=C3N=C2NC(=O)C4=CC(=CC=C4)[N+](=O)[O-] [IRAK-1-4 Inhibitor I]
Method in brief: (§1)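 K562 cells (2×10^6 cells/mL) were treated with 10 μM compound for 30 min, and aliquots were heated for 3 min over 48°C-58°C. Pooled aliquots were extracted in PBS with 0.5% NP-40 at 4°C, and the supernatant after 21,000xg for 90 min was measured by TMTpro 16plex LC-MS/MS with channel sums equalised. Reported thermal stability, relative to control samples and from duplicates, is a log2 fold change.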

ibrutinib = compound: C=CC(=O)N1CCC[C@@H](n2nc(-c3ccc(Oc4ccccc4)cc3)c3c(N)ncnc32)C1 [ibrutinib]
Method in brief: as §1

[1] = compound: CC(=O)c1cnc2ccc(-c3cc(Cl)c(O)c(Cl)c3)nc2c1N[C@H]1CC[C@H](CN(C)C)CC1
Method in brief: as §1

ralimetinib = compound: CC(C)(C)Cn1c(N)nc2ccc(-c3[nH]c(C(C)(C)C)nc3-c3ccc(F)cc3)nc21 [ralimetinib]
Method in brief: as §1

[2] = compound: CC(C)(O)CC(=O)NCCn1ccc2ncnc(Nc3ccc(Oc4cccc(C(F)(F)F)c4)c(Cl)c3)c21
Method in brief: as §1

[3] = compound: CC(C)C1=C2N=C(C=C(N2N=C1)NCC3=CC=CC=C3)NCCCCCCN
Method in brief: as §1

[4] = compound: CC(C)C[C@@H](C=O)NC(=O)[C@H](CC(C)C)NC(=O)[C@H](CC(C)C)NC(=O)OCc1ccccc1
Method in brief: as §1

pinometostat = compound: CC(C)N(C[C@H]1O[C@@H](n2cnc3c(N)ncnc32)[C@H](O)[C@@H]1O)[C@H]1C[C@@H](CCc2nc3cc(C(C)(C)C)ccc3[nH]2)C1 [pinometostat]
Method in brief: as §1

[5] = compound: CC1=C(C(CC(=O)N1)C2=CC=C(C=C2)C(F)(F)F)C(=O)NC3=C(C=C4C(=C3)C=NN4)F
Method in brief: as §1

[6] = compound: CC1=C(C2=C(C=C1)C(=O)C3=CC=CC=C3N2CCCN)C
Method in brief: as §1

[7] = compound: CC1=C(C=C(C=C1)NC(=O)C2=CC(=CC=C2)C(C)(C)C#N)NC3=CC4=C(C=C3)N=CN(C4=O)C
Method in brief: as §1

[8] = compound: CC1=C(C=C(C=C1)NC(=O)C2=CC(=CC=C2)N(C)C)NC(=O)C3=CC=C(C=C3)O
Method in brief: as §1

[9] = compound: CC1=CC=C(C=C1)SC2=C3C=C(SC3=CN=C2)C(=O)N
Method in brief: as §1

[10] = compound: CC1=NC(=CC=C1)C2=C(N=C(N2)C(C)(C)C)C3=CC4=NC=CN=C4C=C3
Method in brief: as §1

Nexturastat A = compound: CCCCN(Cc1ccc(C(=O)NO)cc1)C(=O)Nc1ccccc1 [Nexturastat A]
Method in brief: as §1

vemurafenib = compound: CCCS(=O)(=O)Nc1ccc(F)c(C(=O)c2c[nH]c3ncc(-c4ccc(Cl)cc4)cc23)c1F [vemurafenib]
Method in brief: as §1

[11] = compound: CCCS(=O)(=O)Nc1ccc(F)c(C(=O)c2c[nH]c3ncc(Cl)cc23)c1F
Method in brief: as §1

[12] = compound: CCCc1cc(C)[nH]c(=O)c1CNC(=O)c1cc(-c2ccnc(N3CCN(C)CC3)c2)cc2c1cnn2C(C)C
Method in brief: as §1

givinostat = compound: CCN(CC)Cc1ccc2cc(COC(=O)Nc3ccc(C(=O)NO)cc3)ccc2c1 [givinostat]
Method in brief: as §1

barasertib = compound: CCN(CCCOc1ccc2c(Nc3cc(CC(=O)Nc4cccc(F)c4)[nH]n3)ncnc2c1)CCOP(=O)(O)O [barasertib]
Method in brief: as §1

Measured: log2 fold change

GUK1 isoform 2 (UniProt Q16774)
UniProt Q16774, sequence (Q16774 whole entry, looked up): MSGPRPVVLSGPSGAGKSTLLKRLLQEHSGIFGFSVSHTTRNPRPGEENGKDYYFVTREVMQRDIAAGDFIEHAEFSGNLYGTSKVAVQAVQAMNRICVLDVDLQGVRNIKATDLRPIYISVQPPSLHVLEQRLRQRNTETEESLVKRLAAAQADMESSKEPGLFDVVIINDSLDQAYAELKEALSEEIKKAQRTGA
inactive: IRAK-1-4 Inhibitor I -0.076 | ibrutinib -0.033 | [1] -0.162 | ralimetinib 0.038 | [2] -0.234 | [3] -0.033 | [4] 0.167 | pinometostat -0.037 | [5] -0.074 | [6] 0.092 | [7] 0.173 | [8] -0.062 | [9] -0.018 | [10] 0.093 | Nexturastat A -0.065 | vemurafenib 0.118 | [11] -0.002 | [12] 0.026 | givinostat 0.072 | barasertib -0.018

HIP1 (UniProt O00291)
inactive: IRAK-1-4 Inhibitor I -0.002 | ibrutinib 0.083 | [1] -0.07 | ralimetinib -0.003 | [2] -0.035 | [3] -0.056 | [4] 0.079 | pinometostat 0.045 | [5] 0.074 | [6] 0.038 | [7] -0.086 | [8] -0.004 | [9] -0.028 | [10] 0.002 | vemurafenib -0.003 | [11] 0.056 | [12] 0.233 | givinostat 0.043 | barasertib 0.01
active: Nexturastat A 0.286

GATD1 (UniProt Q8NB37)
inactive: IRAK-1-4 Inhibitor I -0.069 | ibrutinib 0.106 | [1] -0.099 | ralimetinib -0.026 | [2] 0.01 | [3] 0.026 | [4] 0.104 | pinometostat 0.141 | [5] 0.032 | [6] 0 | [7] 0.054 | [8] -0.041 | [9] -0.023 | [10] -0.108 | Nexturastat A 0.067 | vemurafenib -0.047 | [11] -0.06 | [12] 0.021 | givinostat 0.013 | barasertib 0.024

GYS1 (UniProt P13807)
active: [1] -0.976
inactive: IRAK-1-4 Inhibitor I -0.151 | ibrutinib 0.009 | ralimetinib 0.095 | [2] 0.158 | [3] -0.253 | [4] 0.141 | pinometostat 0.412 | [5] 0.042 | [6] 0.046 | [7] 0.057 | [8] -0.04 | [9] -0.068 | [10] -0.13 | Nexturastat A 0.515 | vemurafenib 0.052 | [11] -0.01 | [12] 0.091 | givinostat 0.108 | barasertib -0.033

GPAT4 (UniProt Q86UL3)
UniProt Q86UL3, sequence (Q86UL3 whole entry, looked up): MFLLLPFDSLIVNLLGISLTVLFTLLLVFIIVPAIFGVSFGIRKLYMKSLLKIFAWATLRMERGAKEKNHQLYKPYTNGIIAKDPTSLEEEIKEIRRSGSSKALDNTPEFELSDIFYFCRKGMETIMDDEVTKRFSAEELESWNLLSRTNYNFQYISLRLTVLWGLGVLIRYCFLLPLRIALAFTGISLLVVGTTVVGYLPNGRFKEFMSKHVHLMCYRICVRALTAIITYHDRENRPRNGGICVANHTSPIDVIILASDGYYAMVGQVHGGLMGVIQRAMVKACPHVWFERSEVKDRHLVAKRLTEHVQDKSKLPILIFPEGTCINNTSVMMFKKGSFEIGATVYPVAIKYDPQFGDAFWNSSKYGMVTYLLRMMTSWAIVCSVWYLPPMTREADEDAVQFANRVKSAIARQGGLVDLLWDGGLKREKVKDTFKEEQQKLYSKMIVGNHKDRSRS
inactive: IRAK-1-4 Inhibitor I -0.144 | ibrutinib -0.081 | [1] 0.044 | ralimetinib -0.058 | [2] -0.09 | [3] 0.145 | [4] 0.007 | pinometostat -0.029 | [5] -0.015 | [6] 0.047 | [7] 0.05 | [8] -0.004 | [9] 0.014 | [10] -0.004 | Nexturastat A -0.004 | vemurafenib 0.036 | [11] 0.027 | [12] 0.019 | givinostat -0.024 | barasertib 0.027

HPCAL1 (UniProt P37235)
inactive: IRAK-1-4 Inhibitor I 0.02 | ibrutinib -0.015 | [1] 0.028 | ralimetinib -0.117 | [2] -0.018 | [3] -0.081 | [4] -0.015 | pinometostat -0.003 | [5] 0.001 | [6] -0.041 | [7] -0.022 | [8] 0.012 | [9] 0.048 | [10] 0.032 | Nexturastat A -0.092 | vemurafenib -0.017 | [11] 0.005 | [12] -0.076 | givinostat -0.041 | barasertib 0.019

GOLGB1 isoform 2 (UniProt Q14789)
UniProt Q14789, sequence (Q14789 whole entry, looked up): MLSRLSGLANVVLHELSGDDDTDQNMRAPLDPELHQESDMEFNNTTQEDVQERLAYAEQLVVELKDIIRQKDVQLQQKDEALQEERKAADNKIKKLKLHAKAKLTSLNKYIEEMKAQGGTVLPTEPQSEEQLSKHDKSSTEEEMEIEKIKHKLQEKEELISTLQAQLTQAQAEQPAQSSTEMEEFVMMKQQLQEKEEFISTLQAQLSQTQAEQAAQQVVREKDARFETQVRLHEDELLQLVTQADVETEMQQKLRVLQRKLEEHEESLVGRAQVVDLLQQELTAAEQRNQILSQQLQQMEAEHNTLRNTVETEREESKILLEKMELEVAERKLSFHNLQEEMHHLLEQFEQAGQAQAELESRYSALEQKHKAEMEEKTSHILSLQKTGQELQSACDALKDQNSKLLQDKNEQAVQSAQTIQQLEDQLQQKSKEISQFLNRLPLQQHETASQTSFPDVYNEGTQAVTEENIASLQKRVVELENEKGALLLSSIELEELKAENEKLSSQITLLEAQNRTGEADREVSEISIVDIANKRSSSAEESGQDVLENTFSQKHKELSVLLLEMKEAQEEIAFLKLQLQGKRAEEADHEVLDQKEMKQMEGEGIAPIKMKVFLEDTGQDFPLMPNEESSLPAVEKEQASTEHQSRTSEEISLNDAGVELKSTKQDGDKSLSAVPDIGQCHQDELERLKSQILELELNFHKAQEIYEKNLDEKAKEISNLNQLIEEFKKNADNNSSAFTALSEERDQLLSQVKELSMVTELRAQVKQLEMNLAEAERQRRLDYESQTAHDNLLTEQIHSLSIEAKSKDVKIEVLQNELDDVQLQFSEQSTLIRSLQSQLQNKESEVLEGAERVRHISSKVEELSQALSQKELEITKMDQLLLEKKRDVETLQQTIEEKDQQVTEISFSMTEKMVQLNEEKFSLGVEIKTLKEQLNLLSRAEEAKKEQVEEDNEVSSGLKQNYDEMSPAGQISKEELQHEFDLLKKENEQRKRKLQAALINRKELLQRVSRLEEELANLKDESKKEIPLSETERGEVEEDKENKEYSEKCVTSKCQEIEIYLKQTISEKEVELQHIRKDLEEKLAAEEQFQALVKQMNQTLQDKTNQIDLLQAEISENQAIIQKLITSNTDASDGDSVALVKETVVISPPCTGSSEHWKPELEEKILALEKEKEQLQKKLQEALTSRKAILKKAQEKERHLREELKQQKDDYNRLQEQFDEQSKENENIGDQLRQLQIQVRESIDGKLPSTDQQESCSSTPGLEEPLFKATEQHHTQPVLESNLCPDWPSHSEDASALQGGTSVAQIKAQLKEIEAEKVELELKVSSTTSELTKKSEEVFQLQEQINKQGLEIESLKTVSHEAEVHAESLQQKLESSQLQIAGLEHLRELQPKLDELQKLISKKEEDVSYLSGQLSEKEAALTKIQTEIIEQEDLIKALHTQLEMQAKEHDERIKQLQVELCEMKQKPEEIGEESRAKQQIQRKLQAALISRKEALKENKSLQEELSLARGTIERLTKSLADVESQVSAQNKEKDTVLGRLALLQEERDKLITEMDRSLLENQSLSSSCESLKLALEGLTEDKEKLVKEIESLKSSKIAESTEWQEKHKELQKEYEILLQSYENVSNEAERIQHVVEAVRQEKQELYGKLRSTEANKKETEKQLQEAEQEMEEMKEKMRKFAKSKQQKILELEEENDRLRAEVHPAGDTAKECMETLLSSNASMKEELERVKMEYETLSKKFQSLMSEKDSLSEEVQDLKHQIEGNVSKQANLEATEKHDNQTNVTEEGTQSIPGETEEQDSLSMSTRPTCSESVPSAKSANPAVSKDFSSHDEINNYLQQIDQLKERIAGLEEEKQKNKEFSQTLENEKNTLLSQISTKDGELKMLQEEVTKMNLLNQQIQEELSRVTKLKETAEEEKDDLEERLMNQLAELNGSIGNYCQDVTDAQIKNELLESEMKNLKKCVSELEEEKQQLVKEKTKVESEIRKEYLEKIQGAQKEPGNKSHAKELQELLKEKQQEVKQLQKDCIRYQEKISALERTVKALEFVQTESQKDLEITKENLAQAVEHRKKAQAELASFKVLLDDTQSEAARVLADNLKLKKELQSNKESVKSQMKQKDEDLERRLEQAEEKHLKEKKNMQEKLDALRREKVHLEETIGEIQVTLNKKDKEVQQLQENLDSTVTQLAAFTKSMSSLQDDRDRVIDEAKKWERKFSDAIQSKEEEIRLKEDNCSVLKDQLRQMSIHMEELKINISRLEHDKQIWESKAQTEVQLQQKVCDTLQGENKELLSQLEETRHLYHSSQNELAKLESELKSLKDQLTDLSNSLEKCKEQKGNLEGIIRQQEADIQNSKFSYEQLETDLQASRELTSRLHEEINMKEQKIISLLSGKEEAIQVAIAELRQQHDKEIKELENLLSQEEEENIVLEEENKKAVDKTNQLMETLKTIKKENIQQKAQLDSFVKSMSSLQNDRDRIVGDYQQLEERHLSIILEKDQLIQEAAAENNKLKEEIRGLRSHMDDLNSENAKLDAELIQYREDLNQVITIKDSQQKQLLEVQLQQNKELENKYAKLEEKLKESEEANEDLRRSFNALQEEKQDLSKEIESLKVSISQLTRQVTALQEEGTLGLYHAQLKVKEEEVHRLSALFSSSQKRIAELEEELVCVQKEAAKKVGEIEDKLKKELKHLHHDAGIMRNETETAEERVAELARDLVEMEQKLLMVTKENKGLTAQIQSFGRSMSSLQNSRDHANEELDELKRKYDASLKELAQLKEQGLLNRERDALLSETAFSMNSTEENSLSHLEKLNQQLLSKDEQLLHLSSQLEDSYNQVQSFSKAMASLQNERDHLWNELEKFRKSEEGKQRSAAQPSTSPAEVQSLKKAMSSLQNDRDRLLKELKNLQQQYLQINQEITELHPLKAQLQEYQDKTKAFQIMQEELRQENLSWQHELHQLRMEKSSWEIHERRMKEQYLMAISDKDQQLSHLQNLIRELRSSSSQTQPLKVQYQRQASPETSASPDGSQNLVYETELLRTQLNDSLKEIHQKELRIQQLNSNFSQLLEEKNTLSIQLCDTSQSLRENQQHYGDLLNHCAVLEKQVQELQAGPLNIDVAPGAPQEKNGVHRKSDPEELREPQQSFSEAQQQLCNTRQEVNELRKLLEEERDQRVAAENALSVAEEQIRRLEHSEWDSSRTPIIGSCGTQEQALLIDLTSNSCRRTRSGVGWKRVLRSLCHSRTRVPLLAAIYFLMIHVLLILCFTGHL
inactive: IRAK-1-4 Inhibitor I -0.023 | ibrutinib -0.032 | [1] 0.031 | ralimetinib 0.045 | [2] 0.05 | [3] 0.065 | [4] 0.082 | pinometostat 0.102 | [5] 0.048 | [6] -0.051 | [7] 0.033 | [8] -0.057 | [9] -0.09 | [10] -0.033 | Nexturastat A 0.177 | vemurafenib -0.085 | [11] -0.07 | [12] -0.047 | givinostat 0 | barasertib -0.07

HNRNPC isoform 2 (UniProt P07910)
UniProt P07910, sequence (P07910 whole entry, looked up): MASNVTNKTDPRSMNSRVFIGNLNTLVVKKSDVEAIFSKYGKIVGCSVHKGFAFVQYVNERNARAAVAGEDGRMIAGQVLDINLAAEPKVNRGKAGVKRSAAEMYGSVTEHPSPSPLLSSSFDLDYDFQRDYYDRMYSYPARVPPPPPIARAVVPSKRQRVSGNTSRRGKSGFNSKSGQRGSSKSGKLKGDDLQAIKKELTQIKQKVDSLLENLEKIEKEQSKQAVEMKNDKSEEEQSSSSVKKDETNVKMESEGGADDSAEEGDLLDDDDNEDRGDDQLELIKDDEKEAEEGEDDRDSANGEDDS
inactive: IRAK-1-4 Inhibitor I -0.332 | ibrutinib 0.043 | [1] -0.365 | ralimetinib 0.106 | [2] 0.195 | [3] -0.197 | [4] 0.281 | pinometostat 0.238 | [5] -0.01 | [6] -0.629 | [7] 0.276 | [8] -0.074 | [9] -0.349 | [10] -0.045 | Nexturastat A 0.449 | vemurafenib -0.055 | [11] -0.191 | [12] 0.028 | givinostat 0.241 | barasertib -0.095

GCDH (UniProt Q92947)
UniProt Q92947, sequence (Q92947 whole entry, looked up): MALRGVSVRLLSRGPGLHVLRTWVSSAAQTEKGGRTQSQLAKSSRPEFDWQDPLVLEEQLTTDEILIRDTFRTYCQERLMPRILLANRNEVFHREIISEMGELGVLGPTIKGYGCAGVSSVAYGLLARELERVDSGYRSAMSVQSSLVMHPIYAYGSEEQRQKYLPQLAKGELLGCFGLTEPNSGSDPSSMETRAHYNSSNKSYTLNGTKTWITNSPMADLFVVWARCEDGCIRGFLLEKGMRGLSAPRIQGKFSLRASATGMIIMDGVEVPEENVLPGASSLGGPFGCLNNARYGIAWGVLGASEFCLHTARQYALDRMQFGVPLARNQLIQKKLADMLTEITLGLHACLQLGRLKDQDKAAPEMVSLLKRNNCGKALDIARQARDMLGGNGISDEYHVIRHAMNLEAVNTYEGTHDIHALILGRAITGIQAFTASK
inactive: IRAK-1-4 Inhibitor I 0.018 | ibrutinib 0.025 | [1] -0.092 | ralimetinib 0.007 | [2] -0.09 | [3] 0.05 | [4] 0.003 | pinometostat -0.053 | [5] -0.012 | [6] 0.055 | [7] -0.017 | [8] -0.004 | [9] 0.014 | [10] 0.009 | Nexturastat A -0.007 | vemurafenib 0 | [11] 0.002 | [12] 0.009 | givinostat 0.004 | barasertib 0.005

GCLM (UniProt P48507)
UniProt P48507, sequence (P48507 whole entry, looked up): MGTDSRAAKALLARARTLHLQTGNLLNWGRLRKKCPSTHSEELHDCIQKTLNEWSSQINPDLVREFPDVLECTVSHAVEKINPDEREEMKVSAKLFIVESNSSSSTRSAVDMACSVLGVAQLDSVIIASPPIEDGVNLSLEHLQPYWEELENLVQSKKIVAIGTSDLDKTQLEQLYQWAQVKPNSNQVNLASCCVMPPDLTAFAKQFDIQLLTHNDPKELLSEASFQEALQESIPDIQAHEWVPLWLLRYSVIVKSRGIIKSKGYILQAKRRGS
inactive: IRAK-1-4 Inhibitor I -0.065 | ibrutinib -0.038 | [1] 0.106 | ralimetinib 0.002 | [2] -0.104 | [3] -0.034 | [4] 0.02 | pinometostat 0.049 | [5] -0.078 | [6] -0.023 | [7] 0.044 | [8] -0.04 | [9] 0.019 | [10] 0.057 | Nexturastat A -0.006 | vemurafenib 0.1 | [11] 0.099 | [12] 0.002 | givinostat 0.074 | barasertib 0.066

HRC (UniProt P23327)
inactive: IRAK-1-4 Inhibitor I 0.002 | ibrutinib 0.003 | [1] 0.041 | ralimetinib -0.039 | [2] 0.132 | [3] 0.074 | [4] 0.011 | pinometostat 0.019 | [5] 0.011 | [6] -0.033 | [7] -0.199 | [8] 0.031 | [9] 0.008 | [10] 0.005 | Nexturastat A 0.041 | vemurafenib -0.044 | [11] -0.097 | [12] -0.025 | givinostat -0.059 | barasertib 0.021

GLRX3 (UniProt O76003)
inactive: IRAK-1-4 Inhibitor I -0.03 | ibrutinib -0.015 | [1] 0.02 | ralimetinib 0.002 | [2] -0.027 | [3] -0.024 | [4] -0.033 | pinometostat -0.033 | [5] -0.021 | [6] -0.025 | [7] 0.007 | [8] -0.033 | [9] 0.02 | [10] 0.028 | Nexturastat A -0.049 | vemurafenib 0.024 | [11] 0.139 | [12] 0.014 | givinostat 0.01 | barasertib 0.054

HMG20A (UniProt Q9NP66)
inactive: IRAK-1-4 Inhibitor I -0.05 | ibrutinib 0.043 | [1] -0.015 | ralimetinib 0.275 | [2] 0.062 | [3] 0.043 | [4] -0.405 | pinometostat 0.026 | [5] -0.008 | [6] 0.007 | [7] -0.051 | [8] -0.009 | [9] -0.153 | [10] -0.016 | Nexturastat A 0.033 | vemurafenib 0.027 | [11] 0.016 | [12] 0.149 | givinostat 0.03 | barasertib 0.024

GABARAPL1 isoform 2 (UniProt Q9H0R8)
UniProt Q9H0R8, sequence (Q9H0R8 whole entry, looked up): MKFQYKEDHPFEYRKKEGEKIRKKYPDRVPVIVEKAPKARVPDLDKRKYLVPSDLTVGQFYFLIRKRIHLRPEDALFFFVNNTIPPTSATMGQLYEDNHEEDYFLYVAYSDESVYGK
active: [3] -0.369
inactive: IRAK-1-4 Inhibitor I 0.031 | ibrutinib -0.057 | [1] -0.065 | ralimetinib -0.003 | [2] -0.024 | [4] 0.092 | pinometostat -0.044 | [5] -0.047 | [6] 0.023 | [7] -0.008 | [8] 0.003 | [9] 0.006 | [10] 0.002 | Nexturastat A -0.013 | vemurafenib -0.016 | [11] -0.025 | [12] -0.007 | givinostat 0.044 | barasertib 0.021

GALK1 isoform 2 (UniProt P51570)
inactive: IRAK-1-4 Inhibitor I 0.046 | ibrutinib 0.024 | [1] 0.018 | ralimetinib 0.081 | [2] -0.081 | [3] -0.004 | [4] -0.121 | pinometostat 0.041 | [5] 0.023 | [6] -0.018 | [7] 0.244 | [8] 0.004 | [9] 0.144 | [10] 0.02 | Nexturastat A -0.082 | vemurafenib 0.144 | [11] 0.183 | [12] 0.033 | givinostat 0.018 | barasertib -0.007

HNRNPK isoform 2 (UniProt P61978)
active: [3] -0.283
inactive: IRAK-1-4 Inhibitor I -0.014 | ibrutinib -0.014 | [1] -0.161 | ralimetinib -0.054 | [2] -0.025 | [4] 0.003 | pinometostat -0.033 | [5] 0.005 | [6] -0.062 | [7] 0.034 | [8] 0.004 | [9] -0.003 | [10] 0.075 | Nexturastat A 0.022 | vemurafenib 0.048 | [11] 0.048 | [12] -0.031 | givinostat 0.063 | barasertib 0.024
